# Results filed as inconclusive are left out. Entries that show only a call come without a potency. Active and inactive are the calls of the source. The call rests on the fitted dose curve; in most records, active means well fitted activation curve with a large enough effect in the signal ratio in the repeat runs (not every such curve was filed as active); inconclusive means weak or mixed curves, or effect the other way; inactive means flat fitted curve, though single readings scatter; the % refers to the signal ratio.
# Test: qHTS assay to identify small molecule agonists of the endoplasmic reticulum stress response signaling pathway (AID 1159516)
# Conditions: ESRE-bla HeLa, ER stress beta-lactamase reporter, 5 h; series mostly up to 61 µM
# From the text: National Center for Advancing Translational Sciences [NCATS]
# NIH Chemical Genomics Center [NCGC]
# U.S. Environmental Protection Agency [EPA]
# National Institutes of Environmental Health Sciences [NIEHS]
# National Toxicology Program [NTP]
# U.S. Food and Drug Administration [FDA]
# Endoplasmic Reticulum (ER) plays an important role in cellular signaling, protein folding/maturation, stress response, lipid biosynthesis, calcium storage and release etc. Under stress conditions, proteins in ER misfold or unfold, and leading to the expression of ER stress responsive genes. ER stress has been associated with a variety of pathophysiological conditions such as cancer, inflammation, neurodegenerative diseases, diabetes, ischemic heart disease etc. To identify the compounds that induce ER stress response, an ER stress reporter cell line, CellSensor ESRE-bla HeLa (Life Technologies, Carlsbad, CA) containing a beta-lactamase reporter gene under control of the Endoplasmic reticulum Stress Response Element (ESRE) was used to screen Tox21 10K compound library.
# Tox21 Assay Protocol Summary:
# ESRE-bla HeLa cells were dispensed at 1,500 cells/6 uL of assay medium per well into black wall/clear-bottom 1536-well plates using a Multidrop Combi (ThermoFisher Scientific, Waltham, MA) dispenser. After the assay plates were incubated at 37 C and 5% CO2 for an overnight, 23 nL of compounds dissolved in DMSO, positive controls or DMSO only was transferred to the assay plate by a Pintool station (Kalypsys, San Diego, CA). The assay plates were incubated at 37 C and 5% CO2 for 5 hr. One uL of LiveBLAzer B/G FRET substrate (Life Technologies) was added using a Flying Reagent Dispenser (Aurora Discovery, San Diego, CA) and the plates were incubated at room temperature for 2 hr. Fluorescence intensity (405 nm excitation, 460 nm and 530 nm emissions) was measured using an Envision plate reader (PerkinElmer, Shelton, CT).
row,Structure (SMILES),Potency
1,CC(=O)c1ccccn1,inactive
2,CC(C)OB(OC(C)C)OC(C)C,inactive
3,O=C(OCc1ccccc1)c1ccccc1O,inactive
4,O=P(O)(O)O,inactive
5,CC(=O)C1(C)CC2=C(CCCC2(C)C)CC1C (stereo not given),inactive
6,OCCO,inactive
7,C=C(C)C(=O)OCCOC(=O)C(=C)C,inactive
8,C[C@]12CC[C@H]3[C@@H](CCC4=CC(=O)CC[C@@]43C)[C@@H]1CC[C@@H]2C(=O)CO,inactive
9,Cc1c(OCC(F)(F)F)ccnc1CS(=O)c1nc2ccccc2[nH]1 (stereo not given),inactive
10,CCCCCCCCCCCO,inactive
11,O=[N+]([O-])c1ccc2c(c1)Cc1ccccc1-2,inactive
12,Nc1ccc(Cl)cc1Cl,inactive
13,CCCCOCCOCCO,inactive
14,CN(C)CCC=C1c2ccccc2CCc2ccccc21,inactive
15,COc1ccc(OC)c(C(O)CNC(=O)CN)c1 (stereo not given),inactive
16,COc1ccc(C(=O)CC(=O)c2ccc(C(C)(C)C)cc2)cc1,inactive
17,O=C(/C=C/C=C/c1ccc2c(c1)OCO2)N1CCCCC1,inactive
18,COC(=O)Nc1nc2ccc(S(=O)c3ccccc3)cc2[nH]1 (stereo not given),inactive
19,CC(C)=CCCC(C)CCO (stereo not given),inactive
20,CCCCNS(=O)(=O)c1ccccc1,inactive

row,Structure (SMILES),Potency
1,c1ccc2c(c1)Oc1ccccc1S2,inactive
2,OC[C@H]1O[C@@H]2O[C@H]3[C@H](O)[C@@H](O)[C@@H](O[C@H]4[C@H](O)[C@@H](O)[C@@H](O[C@H]5[C@H](O)[C@@H](O)[C@@H](O[C@H]6[C@H](O)[C@@H](O)[C@@H](O[C@H]7[C@H](O)[C@@H](O)[C@@H](O[C@H]8[C@H](O)[C@@H](O)[C@@H](O[C@H]1[C@H](O)[C@H]2O)O[C@@H]8CO)O[C@@H]7CO)O[C@@H]6CO)O[C@@H]5CO)O[C@@H]4CO)O[C@@H]3CO,inactive
3,CCOC(=O)C(C#N)=C(c1ccccc1)c1ccccc1,inactive
4,O=C(O)c1ccccc1Nc1cccc(C(F)(F)F)c1,inactive
5,CCCCc1oc2ccccc2c1C(=O)c1cc(I)c(OCCN(CC)CC)c(I)c1,inactive
6,CCCCC(CC)COC(=O)c1ccc(N(C)C)cc1 (stereo not given),inactive
7,O=CCc1ccccc1,inactive
8,Cc1[nH]c(=O)c(C#N)cc1-c1ccncc1,inactive
9,CC(C)Oc1ccc2c(=O)c(-c3ccccc3)coc2c1,inactive
10,Cc1cccc(N(C)C(=S)Oc2ccc3ccccc3c2)c1,inactive
11,O=C(Nc1ccc(Cl)cc1)Nc1ccc(Cl)c(Cl)c1,inactive
12,c1ccc(Nc2ccccc2)cc1,inactive
13,C#C[C@]1(O)CC[C@H]2[C@@H]3CCC4=Cc5oncc5C[C@]4(C)[C@H]3CC[C@@]21C,inactive
14,Cc1cc2nc3c(=O)[nH]c(=O)nc-3n(C[C@H](O)[C@H](O)[C@H](O)CO)c2cc1C,inactive
15,CC(C)OC=O,inactive
16,O=Cc1ccccc1O,inactive
17,C=C(C)C1CC=C(C)CC1 (stereo not given),inactive
18,c1cc(-c2ccncc2)ccn1,inactive
19,CC(C(=O)O)c1cccc(C(=O)c2ccccc2)c1 (stereo not given),inactive
20,Cc1ccc(C)c(O)c1C,inactive

# From PubChem BioAssay (Tox21)
